The OligoGym collection

target: GPX2; assay: pooled miR-30 sensor sort-seq; sequence = guide strand; details: shRNA
Also: reference of the scale not given here.

Row | Sequence | sensor-assay potency score (higher = more potent)
1 | ATACTTGAGACTGTTCAGGATC | -0.893
2 | TTCCAGGCCACATCTGAGCGGC | -0.521
3 | TTGCAGCTCGTTGAGCTGGGTG | -0.963
4 | TTGAAATCTACCTTCTCCCCAT | 0.588
5 | TTGATGGTTGGGAAGGTGCGGC | -0.796

target: GRAMD1B; assay: as above; details: shRNA

Row | Sequence | sensor-assay potency score (higher = more potent)
6 | TTCTTGGAGCCTTAGACCCTGC | -0.896
7 | AACATCATCATATATGTCCTAT | -0.649
8 | TTGTAGAAGAGCATCATGTTAA | -0.883
9 | TAACACATTATACCAACTCTGG | -0.853
10 | TATCGTGGTACTTTTGTTGGGA | 0.623
11 | TTGGTCTCTATGCTGCTCTTGG | -0.389
12 | TTGTGTAGAAGTAGTCATGGTA | 0.548
13 | TACATGGTCTGTGTCTCCCTGA | 0.155
14 | TTGTCATTGAAGTCCAGTGAAG | -1.36
15 | TTTTTGGAGCTCAGTATCGTGG | -1.12
16 | TTTTCTTCACTTTCCGACGTGT | 0.0883
17 | TTGTCTGTGCATCTCAGCCAAA | -1.36
